CtBP-E1A blk = inhibitors of CtBP/E1A interaction | AlphaScreen GST-E1A/His-CtBP binding, 1536-well; active compounds read low | activity change, % (concentration not given with the values) | 340,000 compounds, 0.49% hits; in the data active = activity change below about -65%; inconclusive = mostly about -30% to -63%
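Steps: dispense buffer (Tris pH 8.0, NaCl 300 mM, TCEP 1 mM, BSA, Tween 20); add 5X protein mix (GST-E1A, His-CtBP, 125 nM each); pin 23 nL compound; 2 h at 37 °C, dark; add 5X beads (50 ug/mL); 1 h; read.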
Gal4-VP16 FLuc = inhibits Gal4-VP16 luciferase reporter, ROR gamma counter-screen | AID 2546 | Drosophila S2 Gal4-VP16 UAS-luciferase, luminescence, 20 h | Potency, µM (doses to about 53.6 µM), hits mostly inhibitors | 310,000 compounds, 3.5% hits;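 note: Gal4-VP16 expression switched on by copper sulfate through the metallothionein promoter; nearly all actives have a fitted effect of over 50% in size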
RORg inh = blocks mouse ROR gamma transcriptional activity | P51450 | Drosophila S2 Gal4-RORgamma UAS-luciferase reporter, 20 h | Potency, µM (highest dose often 53.6 µM), actives largely listed as inhibitors | 310,000 compounds, 5.4% hits | AID 2551; note: nearly all actives have a fitted effect of over 60% in size
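Using a luciferase readout, inhibitors were identified by reduced reporter activity in Drosophila cells coexpressing a copper-inducible Gal4–ROR gamma fusion and UAS-driven Photinus luciferase, incubated 20 hr after 700 uM copper sulfate.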
PKM2 act = activators of human pyruvate kinase M2. purified PKM2, Kinase-Glo ATP luminescence, activation; response scale: 0% is enzyme alone, no compound. 260,000 compounds, 0.34% hits. Potency, µM (titrated, usually from 57.5 µM), usual class: activators. AID 1631; note: nearly all actives have a fitted effect of over 55% in size
Target sequence (P14618 whole entry, looked up): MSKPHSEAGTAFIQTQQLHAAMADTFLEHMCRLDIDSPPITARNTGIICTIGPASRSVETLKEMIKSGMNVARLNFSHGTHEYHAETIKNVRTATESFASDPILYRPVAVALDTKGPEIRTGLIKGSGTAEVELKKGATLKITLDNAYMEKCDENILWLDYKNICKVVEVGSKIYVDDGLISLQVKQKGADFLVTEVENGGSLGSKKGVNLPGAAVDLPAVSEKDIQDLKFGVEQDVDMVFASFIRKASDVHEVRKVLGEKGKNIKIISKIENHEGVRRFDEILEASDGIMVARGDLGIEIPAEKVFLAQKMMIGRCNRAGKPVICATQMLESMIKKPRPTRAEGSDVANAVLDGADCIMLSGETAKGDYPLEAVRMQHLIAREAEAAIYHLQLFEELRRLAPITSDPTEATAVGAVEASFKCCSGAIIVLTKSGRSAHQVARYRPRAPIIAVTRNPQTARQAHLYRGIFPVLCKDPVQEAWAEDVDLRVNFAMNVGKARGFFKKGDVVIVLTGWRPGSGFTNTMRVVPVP
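Kinase-Glo luminescence reports ATP generated from ADP (0.1 mM) and PEP (0.5 mM) by purified hPK-M2 after 1 h at room temperature, pH 7.2 imidazole buffer; intermediate enzyme activity allows detecting inhibitors and activators.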
Six1-Eya2 inh = Six1/Eya2 interaction inhibition; activity change, % (no concentration beside the values); Q15475+O00167; 360,000 compounds, 0.56% hits; AlphaScreen GST-Six1/His-Eya2 binding, biochemical; active compounds read low; in the data active = activity change below about -65%; inconclusive = mostly about -30% to -63%
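Compounds are tested against tagged Six1 and Eya2 proteins bridged by glutathione donor and nickel acceptor beads; after a one-hour incubation at 37 °C without light, AlphaScreen emission is recorded.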
Each line names hits and unclear results; the compound was inactive in the other large screens; ! = not confirmed by another sample. Compounds with a hit are over-represented: about 5.6% of the library has one in this group of screens. Unless noted, calls come from the whole dose curve; as a rule, active = well fitted curve in the direction sought with a large enough effect; inconclusive = small, poorly fitted or top-dose-only effect, or another doubt; inactive = no such curve, though single readings can be large; an effect the other way counts as inactive or inconclusive.

Cc1ccc(S(=O)(=O)NCCNc2ccc([N+](=O)[O-])cc2C(F)(F)F)cc1	Gal4-VP16 FLuc inconclusive, RORg inh inconclusive, PKM2 act inconclusive
Cc1cc(C)cc(OCC(=O)NNC(=O)c2ccccn2)c1	Six1-Eya2 inh -67.9 (no result: CtBP-E1A blk, Gal4-VP16 FLuc, RORg inh, PKM2 act)
CCOC(=O)c1c(NC(=S)Nc2ccccc2)sc2c1CCN(CC)C2	none
COC(=O)[C@H]1[C@H]2C[C@@H]3c4[nH]c5ccccc5c4CCN3C[C@H]2C[C@@H](OC(=O)c2cc(OC)c(OC)c(OC)c2)[C@@H]1OC	Gal4-VP16 FLuc inconclusive, RORg inh 7.08µM (no result: CtBP-E1A blk, PKM2 act, Six1-Eya2 inh)
COc1ccccc1N1CCN(Cc2cc(Br)c(O)c3ncccc23)CC1	CtBP-E1A blk -85, Gal4-VP16 FLuc 1.4µM, RORg inh 1.1µM, Six1-Eya2 inh -92
COc1cc([N+](=O)[O-])c(C)cc1NC(=O)c1ccc(OC)c(OC)c1	none (no result: Gal4-VP16 FLuc, RORg inh, PKM2 act)
COc1ccccc1Nc1nc(N)nc(CSC(=S)N2CCCCC2C)n1 (stereo not drawn)	Gal4-VP16 FLuc 7.1µM, RORg inh 7.9µM
C/C(CC(=O)N1CCCC1)=N\NC(=O)c1cc2ccccc2cc1O	Gal4-VP16 FLuc inconclusive, RORg inh 6.31µM (no result: CtBP-E1A blk)
CCOCCn1cnc2sc(C(=O)Nc3nc(C)c(C(=O)OCC)s3)c(C)c2c1=O	RORg inh 4.47µM (no result: CtBP-E1A blk, Six1-Eya2 inh)
Cc1ccc(S(=O)(=O)c2ccc([N+](=O)[O-])cn2)cc1	Gal4-VP16 FLuc 3.5µM, RORg inh 3.2µM (no result: PKM2 act)
COc1ccc(/C=N\Nc2ncc(F)c(N3CCOCC3)n2)cc1OC	none
CCOC(=O)c1c(NS(=O)(=O)c2cccc(OC)c2)sc2c1CCC2	Gal4-VP16 FLuc inconclusive, PKM2 act 16µM
Cc1ccc(C)c(CC(=O)N2CCCCC2c2cc(C(=O)Nc3cccc(C#N)c3)no2)c1 (stereo not drawn)	none (no result: Gal4-VP16 FLuc, RORg inh, PKM2 act)
COc1cccc(C=NNC(=S)NN=Cc2cccc(OC)c2OC)c1OC	none (no result: Gal4-VP16 FLuc, RORg inh, PKM2 act)
Cc1nc(C)c(-c2csc(NCc3ccccc3)n2)s1	none
S=c1[nH]nc(COc2cccc3ccccc23)n1Cc1ccccc1	Gal4-VP16 FLuc inconclusive, RORg inh 3.2µM
Cc1ccc(/C=N/n2c(-c3cccc(Cl)c3)n[nH]c2=S)o1	Gal4-VP16 FLuc inconclusive, RORg inh 5.01µM
Cc1cc(C)nc(Nc2ccc(C(=O)O)cc2)n1	Gal4-VP16 FLuc inconclusive
O=[N+]([O-])c1ccc2c(c1)C(O)n1nc(-c3ccc(Cl)cc3Cl)nc1S2 (stereo not drawn)	Gal4-VP16 FLuc inconclusive, RORg inh 11.2µM
O=C(CC(=O)NCCc1ccccc1)NCCc1ccccc1	none
Cc1cc(C)c(C(N)=O)c(Nc2cccc3ccccc23)n1	Gal4-VP16 FLuc inconclusive, RORg inh 2.8µM
CC(=O)c1ccc(NC(=O)C(Cc2ccccc2)n2cccc2)cc1 (stereo not drawn)	none
COC(=O)C1=C(C)N(Cc2ccccc2)C(=S)N[C@H]1CCc1ccccc1	Gal4-VP16 FLuc inconclusive, RORg inh 4.5µM (no result: CtBP-E1A blk, Six1-Eya2 inh)
COc1ccc(/C=N/Nc2nc(C)cc(-c3ccccc3)n2)cc1OC	Gal4-VP16 FLuc inconclusive, RORg inh 11µM
CCN(CC)CC(=O)Nc1ccc([N+](=O)[O-])cc1	none
COc1ccc(C(=O)Oc2c(CN3CCOCC3)cc(Cl)c3cccnc23)cc1	CtBP-E1A blk -65, Gal4-VP16 FLuc 6.3µM, RORg inh 6.3µM, PKM2 act inconclusive, Six1-Eya2 inh inconclusive
COc1cccc(C2=NNC(=NCc3ccccc3)SC2)c1	RORg inh 8.9µM
COC(=O)C(C(=O)OC)[C@@H]1O[C@@]23COC=C[C@]2(C)[C@H]3c2ccccc21	none (no result: CtBP-E1A blk, PKM2 act, Six1-Eya2 inh)
O=C(Nc1cc(S(=O)(=O)N2CCCC2)ccc1Cl)c1cc(F)c(F)c(F)c1F	none (no result: Gal4-VP16 FLuc, RORg inh, PKM2 act)
Cc1ccc(-c2nsc3c(N4CCC(C(N)=O)CC4)ncnc23)cc1	Gal4-VP16 FLuc 0.631µM, RORg inh inconclusive
COc1cccc2c(N/N=C/c3ccccc3)cc(C)nc12	none
COc1ccc(/C=N/Nc2cc(C)nc(-n3nc(C)cc3C)n2)c(OC)c1	CtBP-E1A blk -72.7, Gal4-VP16 FLuc 0.282µM, RORg inh 0.199µM, Six1-Eya2 inh -75.7
CCOc1ccc(C(=O)CCC(=O)N(CC)CC(=O)NCc2cccs2)cc1	none (no result: Gal4-VP16 FLuc, RORg inh, PKM2 act)
OCCN1CCN(Cc2cc(Br)cc(Br)c2O)CC1	none
CCCCSCc1nc2nc(Cl)c(Cl)nc2[nH]1	none (no result: Gal4-VP16 FLuc, RORg inh, PKM2 act)
COc1cccc(CN(C)C(=S)Nc2cccc(C)c2)c1	Gal4-VP16 FLuc inconclusive, RORg inh 11.2µM
COc1cc(/C=N/NC(=O)CNC(=O)/C=C/c2ccco2)cc(OC)c1OC	CtBP-E1A blk inconclusive
C=CCc1cccc(/C=N/NC(=O)CCC(=O)Nc2ccc(F)cc2)c1O	Gal4-VP16 FLuc 1µM, RORg inh 1µM
CC[C@H](C)[C@H](NC(=O)[C@H](Cc1ccccc1)NC(=O)[C@H](CC(C)C)NC(=O)[C@H](CCSC)NC(=O)[C@H](CCC(=O)O)NC(=O)[C@H](CCC(=O)O)NC(=O)[C@H](CC(=O)O)NC(=O)[C@H](CO)NC(=O)[C@@H]1CCCN1C(=O)[C@H](CCCCN)NC(=O)[C@@H](N)[C@@H](C)O)C(=O)N[C@@H](Cc1ccc(O)cc1)C(=O)NCC(=O)N[C@@H](Cc1cnc[nH]1)C(=O)N[C@@H](Cc1ccc(O)cc1)C(=O)N[C@@H](CCCCN)C(=O)N[C@@H](CCC(N)=O)C(=O)N[C@@H](C)C(=O)N[C@H](C(=O)N[C@H](C(=O)NCC(=O)N[C@@H](CC(=O)O)C(=O)N[C@H](C(=O)N[C@@H](CC(N)=O)C(=O)N[C@H](C(=O)N[C@@H](CCC(=O)O)C(=O)N[C@@H](CCCNC(=N)N)C(=O)N1CCC[C@H]1C(=O)NCC(=O)N[C@@H](CCSC)C(=O)N[C@@H](CC(C)C)C(=O)N[C@@H](CC(=O)O)C(=O)N[C@@H](Cc1ccccc1)C(=O)N[C@H](C(=O)O)[C@@H](C)O)[C@@H](C)O)[C@@H](C)CC)C(C)C)[C@@H](C)O	none (no result: CtBP-E1A blk, PKM2 act, Six1-Eya2 inh)
CC1(C)CC(=O)C2=C(C1)OC1=C(C(=O)CC(C)(C)C1)C2c1ccc(O)c([N+](=O)[O-])c1	none (no result: CtBP-E1A blk)
COc1cc([N+](=O)[O-])ccc1NC(=S)NNC(=O)CCC(=O)Nc1ccccc1Cl	none
O=S(=O)(/N=S1/CC=CCN1S(=O)(=O)c1ccccc1)c1ccccc1 (stereo not drawn)	Gal4-VP16 FLuc inconclusive, RORg inh 11.2µM
Cc1ccc(/C=N/Nc2cccc3cccnc23)c(O)c1	Gal4-VP16 FLuc inconclusive, RORg inh 10µM
Cc1csc2c(N3CCN(C(=O)Nc4ccc(OC(F)(F)F)cc4)CC3)ncnc12	Gal4-VP16 FLuc 12.6µM, RORg inh inconclusive
COc1ccc(Cl)cc1NC(=O)C/C(C)=N/NC(=O)c1ccccc1Cl	Gal4-VP16 FLuc 13µM
CS(=O)(=O)c1ccc(NCCc2ccccn2)c([N+](=O)[O-])c1	PKM2 act 14µM
CCc1ccc2c(c1)C1(SC(NC(C)=O)=NN1C(C)=O)C(=O)N2CC (stereo not drawn)	none
COc1ccc(C(=O)Cc2cc3ccccc3oc2=O)cc1	none (no result: CtBP-E1A blk, PKM2 act)
O=c1[nH]c(C2CC2)nc2sc3c(c12)CCCC3	none
Cc1cc(C)c2nc(NNC(=O)c3ccc(S(=O)(=O)N4CCc5ccccc5C4)cc3)sc2c1	Gal4-VP16 FLuc 3.16µM, RORg inh 1.58µM
O=C(NCc1cccnc1)NC1(C(F)(F)F)Oc2ccc(Cl)cc2O1 (stereo not drawn)	Gal4-VP16 FLuc inconclusive, RORg inh 11.2µM
CCc1cc(C(=O)c2ccc(OC)cc2)c(NC(=O)CN2CCCC2)s1	none (no result: CtBP-E1A blk)
O=[N+]([O-])c1cccc(C2(O)COc3ccccc3O2)c1 (stereo not drawn)	none (no result: PKM2 act)
Cc1c(Cl)cccc1NC(=S)NCC(c1cccnc1)N(C)C (stereo not drawn)	none
CCCCS(=O)(=O)N1CCc2nc(-c3ccc(OC)cc3C)c3c(c2C1)CO[C@@H](c1ccccc1)C3	none (no result: CtBP-E1A blk, Gal4-VP16 FLuc, RORg inh, Six1-Eya2 inh)
Cc1cccnc1NC(=O)CNC(=O)c1sc2ccccc2c1Cl	none (no result: Gal4-VP16 FLuc, RORg inh, PKM2 act)
CCOC(=O)c1cc2c(C)n(-c3ccc(C)cc3)c(C)c2ccc1=O	Gal4-VP16 FLuc 10µM
COc1ccc(-c2cc(-c3ccc(C)cc3)n[nH]2)c(O)c1	Gal4-VP16 FLuc 20µM, RORg inh 2.51µM (no result: CtBP-E1A blk, PKM2 act)
CCCOc1cccc(-c2cc(C(=O)NNC(=S)NCC)c3ccccc3n2)c1	Gal4-VP16 FLuc inconclusive, RORg inh inconclusive

Bioassay records (PubChem)
